Measurements taken from PubChem BioAssay (NCI).
About 83,000 compounds went through this panel and 20% of them were active in at least one assay; those are over-represented in the sample as a whole.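 Results are percent growth after 48 hours of single-concentration exposure. 100 means growth as in untreated cells, lower positive values show inhibition; negative values down to -100 show cell death.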 Unmarked numbers belong to inactive results. Rule for the calls: active = growth percent below 10; inactive = the rest.

The molecules below were run on HL-60(TB) leukemia (assay: NCI-60 one-dose screen, 48 h (100 = growth as untreated, 0 = no growth, -100 = all killed)). Conditions: 10 µM unless noted.

Row | Compound | growth
1 | COc1cc2c(cc1-c1c(C)noc1C)ncc1nc(-c3ccccn3)n([C@H](C)COC(F)F)c12 | 33.6%
2 | CCOC(=O)C(=CNc1ccccc1[N+](=O)[O-])C(=O)OCC | 90.8%
3 | C1=CN2CC(c3ccccc3)=NNC2c2ccccc21 (stereo not drawn) | 81.6%
